Among the test systems are NCI-H23 lung; NCI-H226 lung; NCI-H322M lung; HOP-62 NSCLC; NCI-H460 lung; HOP-92 NSCLC; NCI-H522 lung; A549/ATCC NSCLC; 786-0 renal; COLO 205 colon.
Experiment in all cases: NCI-60 one-dose screen, 48 h (100 = growth as untreated, 0 = no growth, -100 = all killed)
Settings in all cases: 10 µM unless noted

Compounds without any hit were thinned out: in the full panel of roughly 83,000, 20% have a hit.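 Plates (96-well) were seeded with cells, treated with compound at one concentration, and incubated for 48 hours before percent growth was determined.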 A number with no mark means an inactive call. The source made the active and inactive calls. Rule for the calls: active = growth percent below 10; inactive = the rest.

Turning to `CNC(=O)c1cncc(Cn2nc(C)c(NC(=O)c3ccc(COc4ccc(C(F)(F)F)cc4C)cc3)c2C)c1`, the growth with NCI-H23 lung was 49.3%; in the experiment with NCI-H226 lung, 58.1%; in the experiment on NCI-H322M lung it was 88.8%; in the experiment on HOP-62 NSCLC, 56.9%; with NCI-H460 lung, 62%; in the experiment on HOP-92 NSCLC it was 79.2%. Moreover, the growth in the experiment on NCI-H522 lung was 49.2%; in the experiment on A549/ATCC NSCLC, 55%; with 786-0 renal, 68.8%; in the experiment on COLO 205 colon, 66.9%.
On to `Cc1cc2c(C(=O)NCC#N)cccc2n1-c1nc2c(c(NCc3ccccc3)n1)CCCC2`, for which the growth in the experiment on NCI-H23 lung is -41.8% (active); in the experiment with NCI-H226 lung it was -69.3% (active); in the experiment with NCI-H322M lung, -19.5% (active); with HOP-62 NSCLC it was -16.9% (active); with NCI-H460 lung, -35.7% (active); in the experiment with HOP-92 NSCLC, -63.4% (active). In addition, the growth is -24.9% (active) with NCI-H522 lung, -38.9% (active) with A549/ATCC NSCLC, -56.8% (active) in the experiment on 786-0 renal and -51% (active) with COLO 205 colon.
For `CCN(Cc1ccccc1)c1ccc(C=O)cc1`, the growth was 96.3% in the experiment on NCI-H23 lung; 2.99% (active) in the experiment on NCI-H226 lung; 93.9% in the experiment on NCI-H322M lung; 108% with HOP-62 NSCLC; 100% in the experiment with NCI-H460 lung; 81.9% in the experiment with HOP-92 NSCLC. The growth in the experiment with NCI-H522 lung was 100%; in the experiment with A549/ATCC NSCLC, 98.1%; in the experiment on 786-0 renal, 102%; in the experiment on COLO 205 colon it was 113%.
Regarding `CC(C)=CCC[C@](C)(O)[C@H]1CC[C@]2(C)[C@@H]1CC[C@@H]1[C@@]3(C)C/C(=C/c4ccccc4)C(=O)C(C)(C)[C@@H]3CC[C@]12C`, the growth with NCI-H23 lung is 84.7%; in the experiment with NCI-H226 lung, 93.7%; with NCI-H322M lung it was 93.7%; in the experiment on HOP-62 NSCLC, 92.2%; in the experiment on NCI-H460 lung, 91.1%; with HOP-92 NSCLC it was 78.8%. Moreover, the growth is 77.9% in the experiment on NCI-H522 lung, 85.1% in the experiment with A549/ATCC NSCLC, 92.2% in the experiment on 786-0 renal and 99.9% in the experiment with COLO 205 colon.
Turning to `O=C(c1nc2ccccc2[nH]1)C1C(c2ccc(Cl)cc2)C2CC3CCCC[C@H]3N2[C@@]12C(=O)Nc1cc(Cl)ccc12` (stereo not given in full), the growth is 58.6% in the experiment with NCI-H23 lung; 58.8% in the experiment with NCI-H226 lung; 62.2% with NCI-H322M lung; 68.7% in the experiment with HOP-62 NSCLC; 23.1% with NCI-H460 lung; 46.3% with HOP-92 NSCLC. Moreover, the growth in the experiment on NCI-H522 lung was 56.4%; in the experiment on A549/ATCC NSCLC, 35.2%; in the experiment with 786-0 renal, 48.4%; in the experiment on COLO 205 colon it was 29.8%.
In the case of `O=C1CC(=O)OC(c2ccc([N+](=O)[O-])cc2)O1`, the growth in the experiment on NCI-H23 lung is 43.6%; in the experiment with NCI-H226 lung it was 34.8%; in the experiment with NCI-H322M lung it was 51.7%; in the experiment on HOP-62 NSCLC it was 26.5%; with NCI-H460 lung, 35.6%; in the experiment with HOP-92 NSCLC, 36.9%. Besides, the growth with NCI-H522 lung was -65.5% (active); in the experiment on A549/ATCC NSCLC, 33.6%; in the experiment with 786-0 renal, -73.8% (active); in the experiment with COLO 205 colon, -31% (active).
For `Nc1c(C(=O)Nc2cccc3cnccc23)sc2nc3c(cc12)C(=O)CCC3`, the growth was 92.6% with NCI-H23 lung; 92.7% in the experiment on NCI-H226 lung; 102% in the experiment on NCI-H322M lung; 90.5% with HOP-62 NSCLC; 78.2% with NCI-H460 lung; 80.5% in the experiment with HOP-92 NSCLC. Moreover, the growth in the experiment with NCI-H522 lung was 40.4%; in the experiment with A549/ATCC NSCLC, 87.4%; with 786-0 renal, 91.3%; with COLO 205 colon, 108%.
For the molecule `N#Cc1cccc(-c2ccc3c(c2)NC(=O)/C3=C\c2ccc[nH]2)c1`, the growth in the experiment on NCI-H23 lung is 34.2%; in the experiment on NCI-H226 lung it was 41.6%; with NCI-H322M lung it was 45.5%; with HOP-62 NSCLC it was 62.7%; with NCI-H460 lung it was 22.4%; with HOP-92 NSCLC it was 56.7%. Further, the growth in the experiment on NCI-H522 lung was 28.7%; with A549/ATCC NSCLC, 86.5%; in the experiment on 786-0 renal, 74.5%; in the experiment with COLO 205 colon, 3.47% (active).
For `CCC(=O)Oc1ccc(/C(=C(\C)c2ccccc2)c2ccc(OCCN3CCCCC3)cc2)cc1`, the growth in the experiment on NCI-H23 lung was 75.1%; with NCI-H226 lung, 82.9%; in the experiment on NCI-H322M lung, 82%; in the experiment on HOP-62 NSCLC it was 76%; in the experiment with NCI-H460 lung it was 72%; in the experiment on HOP-92 NSCLC it was 86.5%. Also, the growth in the experiment on NCI-H522 lung was 74.4%; in the experiment on A549/ATCC NSCLC it was 71.1%; in the experiment with 786-0 renal, 67.3%; in the experiment on COLO 205 colon, 32.7%.
As to `CCCCCC(=O)Oc1ccc(/C(=C(/C)Cc2ccc(OC)cc2)c2ccc(OCCCN(C)C)cc2)cc1`, the growth with NCI-H23 lung was 76.7%; in the experiment with NCI-H226 lung it was 93.3%; in the experiment on NCI-H322M lung, 92.1%; in the experiment with HOP-62 NSCLC it was 80.4%; in the experiment with NCI-H460 lung, 69.6%; in the experiment on HOP-92 NSCLC it was 73.4%. Further, the growth in the experiment on NCI-H522 lung was 98.1%; with A549/ATCC NSCLC, 76.1%; in the experiment on 786-0 renal it was 58.4%; in the experiment with COLO 205 colon, 55.6%.
Take `N#CC1=C(N)Oc2c(ccc3ccccc23)C1c1ccccc1Cl` (stereo not given): the growth in the experiment on NCI-H23 lung is 30.9%; in the experiment on NCI-H226 lung, 69.3%; in the experiment on NCI-H322M lung, 54.7%; in the experiment with HOP-62 NSCLC it was 49.9%; in the experiment with NCI-H460 lung, 5.27% (active); in the experiment on HOP-92 NSCLC, 80.6%. Further, the growth in the experiment on NCI-H522 lung is -7.02% (active); in the experiment on A549/ATCC NSCLC, 22.4%; with 786-0 renal, 27.7%; in the experiment with COLO 205 colon it was -1.64% (active).
Consider `Cc1nc2ccc(Cl)cn2c1-c1nnc(SCc2ccc([N+](=O)[O-])cc2)o1`, for which the growth with NCI-H23 lung was 55.9%; in the experiment with NCI-H226 lung, 56.4%; with NCI-H322M lung, 63.6%; with HOP-62 NSCLC, 49.6%; in the experiment with NCI-H460 lung, 49.5%; in the experiment on HOP-92 NSCLC, 48.3%. Also, the growth is 45.8% in the experiment on NCI-H522 lung, 66.8% in the experiment with A549/ATCC NSCLC, 62.5% in the experiment with 786-0 renal and 105% in the experiment on COLO 205 colon.
As to `COc1ccc(N2CCN(c3ccc(NC4=C(Cl)C(=O)c5ncccc5C4=O)cc3)CC2)cc1`, the growth in the experiment with NCI-H23 lung is 26.2%; in the experiment on NCI-H226 lung, 52.8%; in the experiment with NCI-H322M lung, 46.9%; in the experiment on HOP-62 NSCLC it was 56.2%; with NCI-H460 lung it was 17.6%; in the experiment on HOP-92 NSCLC it was 85.8%. Moreover, the growth in the experiment with NCI-H522 lung is 43.8%; in the experiment with A549/ATCC NSCLC, 36.1%; with 786-0 renal, 80.1%; with COLO 205 colon, 43%.

For the origin of these results see PubChem BioAssay (NCI).
